From PubChem BioAssay (NCI)
The panel holds about 83,000 compounds, 20% with a hit somewhere; the sample as a whole holds those more often.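 Values shown are percent growth following 48 h exposure of cells in 96-well plates to a single concentration of compound; below 10 was considered active.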 Unmarked numbers belong to inactive results. The source made the active and inactive calls.

What was measured:
Assay in all cases: NCI-60 one-dose screen, 48 h (100 = growth as untreated, 0 = no growth, -100 = all killed)
Conditions in all cases: 10 µM unless noted
NCI-H23 lung = system: NCI-H23 lung
NCI-H226 lung = system: NCI-H226 lung
NCI-H322M lung = system: NCI-H322M lung
HOP-62 NSCLC = system: HOP-62 NSCLC
NCI-H460 lung = system: NCI-H460 lung
HOP-92 NSCLC = system: HOP-92 NSCLC
NCI-H522 lung = system: NCI-H522 lung
786-0 renal = system: 786-0 renal
COLO 205 colon = system: COLO 205 colon
A549/ATCC NSCLC = system: A549/ATCC NSCLC

Row | SMILES | growth (NCI-H23 lung) | growth (NCI-H226 lung) | growth (NCI-H322M lung) | growth (HOP-62 NSCLC) | growth (NCI-H460 lung) | growth (HOP-92 NSCLC) | growth (NCI-H522 lung) | growth (786-0 renal) | growth (COLO 205 colon) | growth (A549/ATCC NSCLC)
1 | C#Cc1cccc(Nc2nc3ccc([N+](=O)[O-])cc3nc2Nc2cccc(C#C)c2)c1 | -54.6% (active) | -42.3% (active) | 1.22% (active) | -94.7% (active) | -57.6% (active) | -24.9% (active) | -64% (active) | -56.7% (active) | -87.3% (active) | –
2 | COc1ccc(-c2cc(-c3ccc(OC)cc3)nc(NCCCNc3ccnc4cc(Cl)ccc34)n2)cc1 | 81.3% | 70.5% | 98.4% | 87.4% | -39.5% (active) | 55.9% | 87.4% | -88.6% (active) | 2.44% (active) | 17.8%
3 | Cn1cc(/C=C2/C(=O)Nc3ccccc32)c2ccccc21 | 73.4% | 70.6% | 91.5% | 76.8% | 92.4% | 87.4% | 77.8% | 98.4% | 91.7% | –
4 | O=C1NC(=C(Cl)Cl)/C(=N/S(=O)(=O)N2CCCCC2)N1 | 53.9% | 89.5% | 92.5% | 62.1% | 94.2% | -81.8% (active) | -82.3% (active) | 2.47% (active) | – | –
5 | O=C1N[C@@H]2[C@@H](O)[C@@H](O)[C@H](O)C[C@H]2c2cc3c(c(O)c21)OCCO3 | -40.9% (active) | -11.3% (active) | -24.3% (active) | -26.5% (active) | 1.26% (active) | -20.1% (active) | -36.1% (active) | -1.5% (active) | -49% (active) | –
6 | COC(=O)/C(CCC=C(C)C)=C1\[C@@H](OC(C)=O)C[C@@]2(C)[C@H]1CC(=O)[C@H]1[C@@]3(C)CCC(N4CCCC4)[C@@H](C)[C@@H]3CC[C@@]12C (stereo partly specified) | 91.5% | 113% | 99.6% | 102% | 101% | 77.2% | 102% | 93.1% | 106% | –
7 | N#Cc1c(NC(=O)c2cccs2)[n+]([O-])c2ccc(Cl)cc2[n+]1[O-] | 103% | 92.1% | 108% | 95.7% | 113% | 94.8% | 93.7% | 107% | 113% | –
8 | O=C(O)C1CN(c2cccc(Cl)c2)N(c2cccc(Cl)c2)C1=O (stereo unspecified) | 89.8% | 92.8% | 83.9% | 88% | 102% | 101% | 87.1% | 96.5% | 94.5% | –
9 | C=C(CN1CC=CCC1)[C@@H]1CC[C@]2(CO)CC[C@]3(C)[C@H](CC[C@@H]4[C@@]5(C)CC[C@H](O)C(C)(C)[C@@H]5CC[C@]43C)[C@@H]12 | 101% | 97.4% | 110% | 104% | 96.2% | 92.4% | 96% | 113% | 108% | –
10 | O=C(c1ccc(F)c(Cl)c1)N1c2ccccc2Sc2ccccc21 | 78.5% | 77.3% | 102% | 76.6% | 99.5% | 37% | 42.5% | 79.8% | 44.7% | –
11 | C=C1C(=O)O[C@H]2[C@H]1CC/C(COC(=O)NCc1ccc(Cn3c(=O)sn(-c4ccc(OC)cc4)c3=O)cc1)=C\CC[C@@]1(C)O[C@@H]21 | 88.2% | 94.8% | 97.7% | 98.9% | 95.2% | -1.01% (active) | -65.4% (active) | 50.9% | -51.2% (active) | –
12 | O=C(/C=C/C12c3ccccc3C(c3ccccc31)C1C(=O)NC(=O)C12)c1ccc(F)cc1 (stereo unspecified) | 9.23% (active) | 36.9% | -4.89% (active) | -45.3% (active) | 2.15% (active) | -30.9% (active) | 2.09% (active) | -9.86% (active) | -45.4% (active) | –
13 | C[N+](C)(C/C=C/c1ccccc1)Cc1ccccc1 | 85.2% | 93.1% | 89.7% | 96.7% | 102% | 104% | 90.7% | 99.1% | 104% | –
14 | C=C1C(=O)O[C@H]2[C@H]1CC/C(COC(=O)NCCCCCCCCNC(=O)OC/C1=C/CC[C@@]3(C)O[C@H]3[C@H]3OC(=O)C(=C)[C@@H]3CC1)=C\CC[C@@]1(C)O[C@@H]21 | -53.6% (active) | -84.2% (active) | -26.4% (active) | -38.2% (active) | -51.1% (active) | -83.2% (active) | -68.7% (active) | -89.9% (active) | -64.9% (active) | 2.89% (active)
15 | CC(/C=C1\SC(=S)N(CC(=O)NC(Cc2c[nH]c3ccccc23)C(=O)O)C1=O)=C\c1ccccc1 (stereo unspecified) | 99.9% | 102% | 102% | 96.3% | 103% | 106% | 93.3% | 102% | 116% | –
